According to PubChem BioAssay (NCI):
This is part of a sample that, as a whole, favours compounds with a hit. Of some 79,000 tested, about 15% had one in any assay. No stated cut-off is given here; in the data, active means growth inhibition above about 70%; inactive means the rest.

Assays:
[1] = NCI Yeast Anticancer Drug Screen. Data for the rad50 strain (AID 155);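 further: 0% = growth of vehicle-only cultures of the same strain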; details: S. cerevisiae rad50 strain growth inhibition; at 50.0 µM; hits give high values
In short: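 DNA repair mutant yeast, compound exposure, growth read-out; inhibition is taken relative to vehicle.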

[2] = NCI Yeast Anticancer Drug Screen. Data for the mec2-1 strain (AID 157); details: S. cerevisiae mec2-1 strain, at 50.0 µM, hits give high values
In short: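 Mutant yeast (mec2-1) grown with compound; growth inhibition relative to vehicle control reported.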

[3] = NCI Yeast Anticancer Drug Screen. Data for the sgs1 mgt1 strain (AID 161);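 further: 0% = growth of cultures given vehicle only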; details: S. cerevisiae sgs1 mgt1 strain, at 50.0 µM, hits give high values
In short: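 Growth of a repair-deficient yeast mutant was monitored after compound treatment and expressed as inhibition relative to vehicle-treated cultures.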

[4] = NCI Yeast Anticancer Drug Screen. Data for the cln2 rad14 strain (AID 165);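 further: 0% = growth equal to vehicle treated cultures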; details: S. cerevisiae cln2 rad14 strain, at 50.0 µM, hits give high values
In short: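 Readout is yeast growth inhibition versus vehicle-treated controls, using a strain with cln2 and rad14 alterations exposed to compound.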

[5] = NCI Yeast Anticancer Drug Screen. Data for the bub3 strain (AID 167); details: S. cerevisiae bub3 mutant strain, at 50.0 µM, hits give high values
In short: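 In this screen, a yeast mutant lacking normal mitotic checkpoint function is challenged with compound. Relative growth versus vehicle gives the inhibition value.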

[6] = NCI Yeast Anticancer Drug Screen. Data for the mlh1 rad18 strain (AID 175); details: S. cerevisiae mlh1 rad18 strain growth inhibition; at 50.0 µM; hits give high values
In short: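 Genetically defined yeast (DNA repair-deficient) exposed to compounds; growth inhibition determined relative to vehicle.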

Measured: growth inhibition

O=C(Nc1ccc(Cl)c(Cl)c1)Nc1cccc2nsnc12
inactive: [1] 4.45% | [2] 7.35% | [3] -2.7% | [4] 13.2% | [5] -1.5% | [6] 26.2%

CC(C)=CC(=O)OC(C)(C)C
inactive: [1] 11.4% | [2] 1.65% | [3] 3.35% | [4] 6.1% | [5] 7.05% | [6] 23.7%

C/C=C\c1ccc(OCCOC(C)=O)c(OC)c1
inactive: [1] 12% | [2] -13.6% | [3] -3.4% | [4] -28.2% | [5] -9.95% | [6] -15.8%

C[N+]1=C(/C=C/Nc2ccc(Cl)cc2)C(C)(C)c2ccccc21
inactive: [1] -2.35% | [2] 6.2% | [3] -10.4% | [4] -2.55% | [5] -1.8% | [6] 9.5%

CN(C)C1=c2c(=O)n(C)c(=O)n(C)c2=NC2C=CC=CN12 (stereo unspecified)
inactive: [1] 10.8% | [2] 13.6% | [3] 17.4% | [4] 4.15% | [5] 15% | [6] 22.6%

OC(c1ccccc1)(c1ccccc1)C(O)(c1ccccc1)c1ccccc1
inactive: [1] 4.3% | [2] 6.25% | [3] 19.5% | [4] -16.2% | [5] -3.35% | [6] 33.4%

CC12CC3OC3CC1CCC1C2CCC2(C)C1CCC21OCCO1 (stereo unspecified)
inactive: [1] 16% | [2] -32.7% | [3] 3.6% | [4] 3.15% | [5] 23.1% | [6] 22.6%

CC(C)(CCc1nc2ccccc2[nH]1)C(=O)O
inactive: [1] -18.1% | [2] -6.35% | [3] -1.35% | [4] -10% | [5] 1.05% | [6] -3.85%

CC(C)C(=O)Nc1ccc(Cl)c(Cl)c1
inactive: [1] 33.9% | [2] 6.35% | [3] 44.3% | [4] 41.2% | [5] -4.05% | [6] 58.1%

O=C(O)CC(=O)c1ccccc1
inactive: [1] -27.8% | [2] 4.85% | [3] -10.4% | [4] 14.2% | [5] 4.35% | [6] -15.8%

C/C(CC(O)(C(F)(F)F)C(F)(F)F)=N\N
inactive: [1] -31.9% | [2] -49.8% | [3] -20.4% | [4] -7.6% | [5] -4.5% | [6] -23.4%

Cc1ccccc1NC(=O)NC(Oc1ccccc1)(C(F)(F)F)C(F)(F)F
inactive: [1] -6.95% | [2] -21.8% | [3] -50.9% | [4] 15.6% | [5] -32.8% | [6] -29.1%

N/N=C(/CC(O)(C(F)(F)F)C(F)(F)F)c1ccccc1
inactive: [1] -10.8% | [2] -24.9% | [3] -13.9% | [4] -3.7% | [5] 3% | [6] 2.65%

CC(C(=O)O)N(C)C(=O)OCc1ccccc1 (stereo unspecified)
inactive: [1] -3.95% | [2] -21.1% | [3] 1.55% | [4] -18.8% | [5] -11.8% | [6] -4.5%

CN(C)/N=C/c1cn(C)c(=O)n(C)c1=O
inactive: [1] 0.15% | [2] 3% | [3] 5.75% | [4] -5.55% | [5] -20.3% | [6] 1.85%

CCOC(=O)NC(=O)c1cn(CC(=O)NCC(=O)NCC(=O)NCCCN2CCN(CCCNC(=O)CNC(=O)CNC(=O)Cn3cc(C(=O)NC(=O)OCC)c(=O)[nH]c3=O)CC2)c(=O)[nH]c1=O
inactive: [1] -5% | [2] 2.4% | [3] -6.85% | [4] -23.2% | [5] -1.05% | [6] -15.8%

O=c1cc(CC(O)(c2ccccc2)c2ccccc2)cc[nH]1
inactive: [1] 16.1% | [2] 3.8% | [3] -4.65% | [4] -10.8% | [5] -0.35% | [6] -1%

CC(=O)c1sc2c(c1OC(=O)c1ccc(Cl)cc1)c(=O)n(-c1ccccc1)c(=S)n2-c1ccccc1
inactive: [1] 9.55% | [2] -8.9% | [3] -11.2% | [4] 7.95% | [5] 11.9% | [6] 9.05%

CCN(CC)c1nc(N(C)C)nc(N(C)C)n1
inactive: [1] -9% | [2] -4.3% | [3] 2.15% | [4] -7.25% | [5] 18.7% | [6] 7%

NCc1ccc(Cl)cc1
inactive: [1] 8.65% | [2] -2.65% | [3] 11.4% | [4] 25.8% | [5] -2.2% | [6] 14.2%

O=Cc1ccccc1Cl
inactive: [1] 28% | [2] 12.9% | [3] 16.8% | [4] -15.2% | [5] 10.9% | [6] 13.8%

O=C(c1ccccc1)C(c1ccccc1)N(CCO)CCO (stereo unspecified)
inactive: [1] -9.8% | [2] -17.4% | [3] -2.85% | [4] -13.4% | [5] 20.6% | [6] -17.3%

O=c1c2ccccc2c2ccccc2n1C(c1ccccc1)c1ccccc1
inactive: [1] -43% | [2] -4.9% | [3] 3.25% | [4] -12.6% | [5] -11.5% | [6] -2%

C1CCC(C2CCCC[N-]2)[N-]C1.C1CCC(C2CCCC[N-]2)[N-]C1.[Cl][Ru][Cl] (stereo unspecified)
inactive: [1] 47% | [2] 8.55% | [3] 29.1% | [4] 6.8% | [5] -0.75% | [6] 18.9%

CC1CCC(OC(=O)CC#N)CC1 (stereo unspecified)
inactive: [1] -2.15% | [2] -7.2% | [3] -2.3% | [4] 3.45% | [5] 2.35% | [6] -6.15%

Cc1cc2c(c(S(=O)(=O)c3ccc(Cl)cc3[N+](=O)[O-])c1)NCCC2
inactive: [1] 6.4% | [2] 11% | [3] 8.25% | [4] 15.3% | [5] 15.7% | [6] -0.7%

CCCCCCOC(=O)C(C)(O)C(Cl)c1ccccc1 (stereo unspecified)
inactive: [1] 3.95% | [2] -0.45% | [3] -5.4% | [4] 3.9% | [5] 9.3% | [6] -10.2%

O=C(COc1ccc(Cl)c(Cl)c1)Nc1ccc(C(=O)CCl)cc1
inactive: [1] 6% | [2] 31.3% | [3] 19.4% | [4] -3.35% | [5] 42.5% | [6] 9.3%

NC(=O)c1ccccc1N1CCCCC1
inactive: [1] 16.7% | [2] -0.2% | [3] 36% | [4] 21.5% | [5] 32.5% | [6] 22.4%

COC(=O)[C@@]1(NC(=O)C(CC(=O)OC(C)(C)C)NC(=O)OC(C)(C)C)C[C@H]1C (stereo partly specified)
inactive: [1] -48.8% | [2] -28.6% | [3] -33.2% | [4] 6.15% | [5] -3.25% | [6] -14%

COC(=O)N/N=C(\C)c1sc(-c2nc(C)c(/C(C)=N/NC(=O)OC)s2)nc1C
inactive: [1] 17.9% | [2] 0.95% | [3] -27.4% | [4] -35.6% | [5] 3.05% | [6] 1.05%

Cc1ccc(N2C(=O)/C(=C/c3ccc(N(CCC#N)CCC#N)cc3)CC2(O)c2ccccc2)cc1 (stereo unspecified)
inactive: [1] -12.1% | [2] -12.6% | [3] -38.3% | [4] -23.8% | [5] -13.1% | [6] -5.55%

ClC1CC2CC1C1CCCC21 (stereo unspecified)
inactive: [1] -2.4% | [2] -3.75% | [3] -16.1% | [4] 7.2% | [5] 4.8% | [6] -7.4%

Oc1ccc(N=Cc2ccc3ccccc3n2)cc1
inactive: [1] 36% | [2] 1.55% | [3] 19.1% | [4] 10.3% | [5] -19.8% | [6] 4.2%

NC(=O)c1[nH]cnc1N
inactive: [1] 12.6% | [2] 24.9% | [3] 10.4% | [4] 4% | [5] 23.9% | [6] -58.5%

CC(=O)c1cccc(NC(=O)N2CCCCC2C)c1 (stereo unspecified)
inactive: [1] -4.9% | [2] 29.9% | [3] 8.9% | [4] -13.3% | [5] 15.2% | [6] -12.8%
